# Reference: PubChem BioAssay AID651956 (Broad Institute, 2012)
# Entries with a potency or affinity are not part of this list. Records with an inconclusive call do not appear. The source made the active and inactive calls.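 Rule for the calls: active = in every test run, a fitted half-maximal concentration for signal decrease at or below twice the highest tested concentration; inconclusive = runs disagree, flat 30 to 70% decrease, or poor fit; inactive = the rest.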
# Assay: miR-122 activators in hepatoma reporter cells, dose response, cell-based, Huh7 psiCHECK-miR122, Renilla luciferase, cherry-picked (AID 651956);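 note: Renilla luciferase from a miR-122 sensor reporter so lower signal means miR-122 activation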
# Conditions: 48 h; series mostly up to 35 µM
row,Structure (SMILES),outcome
1,COc1ccc(C2SCC(=O)Nc3c2c(=O)[nH]n3C2CCCCCC2)cc1 (centres undefined),inactive
2,O=C1NC(=O)N(CCC2=CCCCC2)C(=O)/C1=C\c1cccs1,inactive
3,COc1ccc2c(c1)c(CCN)c(C)n2Cc1ccccc1,inactive
4,O=C(c1ccco1)c1cn(Cc2ccccc2Cl)c2ccccc12,inactive
